The nature of experiment [1]: qHTS assay to identify small molecule agonists of the TGF-beta/Smad signaling pathway (AID 1346859; active = well fitted activation curve with a large enough effect in the signal ratio in the repeat runs, not every such curve was filed as active; the % refers to the signal ratio; note: series mostly up to about 77 µM). The gist of the method: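 Read-out: fluorescence at 460 and 530 nm (405 nm excitation) after a 2 hr room-temperature incubation with beta-lactamase FRET substrate. SBE-bla HEK 293T cells had been treated with test compounds for 5 hr at 37 C.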
In general terms: qHTS replaces the single test concentration by a dilution series.

Experiment [2] in a line: Human pregnane X receptor (PXR) small molecule agonists, qHTS cell viability counter screen (AID 1346977). Note: nearly all actives have a fitted effect of over 50% in size. In short, it runs like this:
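Fluorescence read-out (CellTiter-Fluor) of viability in PXR-Luc HepG2 cells, multiplexed with the luciferase agonist read. Compounds in DMSO added after 5hr plating; 24hr total exposure at 37C, 5% CO2.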

A short description of experiment [3]: Caspase-3/7 induction in HepG2 cells by small molecules, qHTS assay (AID 1346978). Note: nearly all actives have a fitted effect of over 15% in size. In short, it runs like this:
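Wild-type HepG2 cells (2,000/well) were settled 5 h at 37 C, 5% CO2, then exposed to compounds in DMSO for 17 h. Caspase-3/7 activity was read by luminescence 30 min after adding Caspase-Glo 3/7 reagent at room temperature.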

Experiment [4] in a line: Caspase-3/7 induction in CHO-K1 cells by small molecules, qHTS cell viability counter screen (AID 1346979). Note: nearly all actives have a fitted effect of over 35% in size. The gist of the method:
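CHO-K1 wt, 1,500 cells/well; 5hr pre-incubation 37C/5% CO2; compound pin transfer (DMSO); 16hr exposure; CellTiter-Fluor added, 1hr, fluorescence read.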

Experiment [5] in a line: Caspase-3/7 induction in CHO-K1 cells by small molecules, qHTS assay (AID 1346980). Note: nearly all actives have a fitted effect of over 15% in size. In short, it runs like this: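 Wild-type cells were seeded at 1,500 per well and settled 5 hr at 37 C, 5% CO2, then exposed to DMSO-dissolved compounds for 17 hr. Caspase-Glo 3/7 reagent was added, and luminescence was read after 30min at room temperature.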
Experiment [6] in a line: Caspase-3/7 induction in HepG2 cells by small molecules, qHTS cell viability counter screen (AID 1346981). Note: series mostly up to about 92 µM; nearly all actives have a fitted effect of over 30% in size. The gist of the method:
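Fluorescence read-out of live-cell protease activity (CellTiter-Fluor) after 1 hr with reagent. This was measured in the same wells as the caspase-3/7 luminescence, on HepG2 cells exposed to DMSO-dissolved compounds for 16 hr at 37 C.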

In experiment [7] the target is Cytochrome P450 2D6 (Homo sapiens) (UniProt P10635). In words: Cytochrome P450 Family 2 Subfamily D Member 6 (CYP2D6) small molecule antagonists: luciferase reporter qHTS assay (AID 1671196). Note: series mostly up to about 120 µM; nearly all actives have a fitted effect of over 50% in size. The gist of the method:
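Luminogenic proluciferin substrate, CYP2D6 enzyme; 10 min RT preincubation with compound, NADPH regeneration system added, 1 h RT. Stop/detection reagent, 20 min RT, luminescence read (RLU). Signal proportional to CYP activity.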

Experiment [8] addresses Cytochrome P450 2C19 (Homo sapiens) (UniProt P33261). Nature of the experiment: Cytochrome P450 Family 2 Subfamily C Member 19 (CYP2C19) small molecule antagonists: luciferase reporter qHTS assay (AID 1671197). Note: series mostly up to about 120 µM; nearly all actives have a fitted effect of over 65% in size. In short, it runs like this: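 CYP2C19 P450-Glo, 1536-well qHTS. Cpd + enzyme/proluciferin substrate 10 min RT; + NADPH regen, 37C 1 h; stop with luciferin detection reagent, 20 min RT, luminescence (RLU). Pos ctrl ketoconazole.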
In general terms: In a reporter assay the amount or activity of a reporter protein is the signal.

Experiment [9] deals with Cytochrome P450 2C9 (Homo sapiens) (UniProt P11712). In words: Cytochrome P450 Family 2 Subfamily C Member 9 (CYP2C9) small molecule antagonists: luciferase reporter qHTS assay (AID 1671198). Note: series mostly up to about 120 µM; nearly all actives have a fitted effect of over 50% in size. The gist of the method:
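CYP2C9 activity was measured with a P450-Glo proluciferin substrate. Enzyme–substrate mix was held with compound for 10 min at room temperature, then NADPH regeneration solution was added for 1 h at 37C. Luciferin product was read as luminescence.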

Experiment [10] addresses Cytochrome P450 1A2 (Homo sapiens) (UniProt P05177). In words: Cytochrome P450 Family 1 Subfamily A Member 2 (CYP1A2) small molecule antagonists: luciferase reporter qHTS assay (AID 1671199). Note: series mostly up to about 120 µM; nearly all actives have a fitted effect of over 50% in size. The gist of the method:
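Luminescence readout (relative luminescence units) after luciferin detection reagent, 20 min RT. Preceded by 1 h room-temperature CYP1A2 reaction with NADPH regeneration solution following 10 min compound preincubation with enzyme and proluciferin substrate. Furafylline positive control.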

Experiment [11] deals with Voltage-gated inwardly rectifying potassium channel KCNH2 (Homo sapiens) (UniProt Q12809). In words: Human Ether-a-go-go-Related Gene (hERG) channel small molecule antagonists: fluorescence cell-based qHTS assay (AID 1671200). The gist of the method: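 Read-out: thallium influx as a surrogate for potassium, tracked as fluorescence (480 nm ex/540 nm em) every second for 2 min after Stimulus Buffer addition in dye-loaded hERG-U2OS cells.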
In general terms: hERG is a cardiac potassium channel; its block is linked to QT prolongation.

Experiment [12] concerns the target Thyrotropin-releasing hormone receptor (Homo sapiens) (UniProt P34981). Nature of the experiment: qHTS assay to identify small molecule antagonists of the thyrotropin-releasing hormone receptor (TRHR) signaling pathway (AID 1346877; active = well fitted inhibition curve with a large enough effect in the repeat runs, not every such curve was filed as active; note: series mostly up to about 51 µM). The gist of the method: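 HEK293/TRHR cells, 18 h, 37 °C; Ca2+ dye 2 h; cpd 5 min RT; TRH 1 nM final; fluorescence read 3 min, 1 s intervals; 15 concs, triplicate.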

For experiment [13] the target is unchanged. Nature of the experiment: qHTS assay to identify small molecule agonists of the thyrotropin-releasing hormone receptor (TRHR) signaling pathway (AID 1346891; calls by dose curve;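 note: HEK293 cells expressing TRHR with calcium dye readout; series mostly up to about 58 µM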). The gist of the method: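 HEK293/TRHR cells, 1500 per well, 18 h 37 °C; Ca dye 2 h 37 °C; pin-tool compound addition (agonist mode); kinetic fluorescence 3 min, 1 s reads; 15 concentrations, triplicate.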

The target in experiment [14] is Nuclear receptor subfamily 1 group I member 2 (Homo sapiens) (UniProt O75469). Nature of the experiment: Human pregnane X receptor (PXR) small molecule agonists, qHTS assay (AID 1346982). Note: nearly all actives have a fitted effect of over 35% in size. The gist of the method:
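HepG2 PXR-Luc reporter line, 5% charcoal-stripped FBS; 5 hr pre-incubation, compound (DMSO) 24 hr at 37 C/5% CO2; ONE-Glo 30 min RT; luminescence read-out.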

In experiment [15] the target is Nuclear receptor subfamily 1 group I member 2 (Rattus norvegicus) (UniProt Q9R1A7). In words: Rat pregnane X receptor (rPXR) activation by small molecules, qHTS assay (AID 1346983). Note: nearly all actives have a fitted effect of over 20% in size. Particulars: rPXR luciferase reporter cells, One-Glo luminescence, 24 h; max activation: stronger effect = higher value. The gist of the method: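 Cell-based rPXR luciferase reporter assay, 2,000 cells per well, rested 5hr at 37 C before compound addition in DMSO, then 24 hr at 37 C. One-Glo reagent was added and luminescence read after 30 min at room temperature.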

Experiment [16] has as its target Nuclear receptor subfamily 1 group I member 2 (Homo sapiens) (UniProt O75469). Nature of the experiment: CYP3A4 induction through human pregnane X receptor (PXR) by small molecules, qHTS assay (AID 1346984). Note: nearly all actives have a fitted effect of over 40% in size. The gist of the method:
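HepG2-derived DPX-2 line carrying PXR plus a CYP3A4-promoter luciferase reporter; cells plated 5 hr, compound-exposed 24 hr at 37C. CYP3A4 activity probed with 3uM (final) Luciferin-IPA for 3hr, then luciferase read after One-Glo.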

Experiment [17] has the same target. In words: Human pregnane X receptor (PXR) activation by small molecules, qHTS assay (AID 1346985). Note: nearly all actives have a fitted effect of over 40% in size. In short, it runs like this: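 DPX-2 cells (HepG2 co-transfected with a PXR response element and a CYP3A4-promoter luciferase construct) were seeded at 2,000 per well, rested 5 hr at 37C, then exposed to DMSO-dissolved compounds for 24 hr. Activation was read as luciferase luminescence.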

Experiment [18] has as its target Cytochrome P450 3A4 (Homo sapiens) (UniProt P08684). In words: Cytochrome P450 Family 3 Subfamily A Member 4 (CYP3A4) small molecule antagonists: luciferase reporter qHTS assay (AID 1671201). For activity change, negative = inhibition: series mostly up to about 120 µM. Note: nearly all actives have a fitted effect of over 50% in size. Note: potency is the fitted concentration of half-maximal effect. The gist of the method: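 Luminescent readout (RLU) proportional to CYP3A4 activity, from luciferin generated off a proluciferin substrate. Enzyme–substrate mix plus compound 10 min at room temp, NADPH regeneration 1 h, detection reagent 20 min.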

A number with no mark means an inactive call. Inconclusive results are not listed. The source made the active and inactive calls. Unless noted, calls come from the whole dose curve; as a rule, active = well fitted curve in the direction sought with a large enough effect in the repeat runs; inconclusive = weak or mixed curves; inactive = no such curve, though single readings can be large; an effect the other way counts as inactive or inconclusive.
% is set by controls: 0 for no effect and ±100 for the full control effect.

Cytochrome P450 2C19 (Homo sapiens), sequence (P33261 whole entry, looked up): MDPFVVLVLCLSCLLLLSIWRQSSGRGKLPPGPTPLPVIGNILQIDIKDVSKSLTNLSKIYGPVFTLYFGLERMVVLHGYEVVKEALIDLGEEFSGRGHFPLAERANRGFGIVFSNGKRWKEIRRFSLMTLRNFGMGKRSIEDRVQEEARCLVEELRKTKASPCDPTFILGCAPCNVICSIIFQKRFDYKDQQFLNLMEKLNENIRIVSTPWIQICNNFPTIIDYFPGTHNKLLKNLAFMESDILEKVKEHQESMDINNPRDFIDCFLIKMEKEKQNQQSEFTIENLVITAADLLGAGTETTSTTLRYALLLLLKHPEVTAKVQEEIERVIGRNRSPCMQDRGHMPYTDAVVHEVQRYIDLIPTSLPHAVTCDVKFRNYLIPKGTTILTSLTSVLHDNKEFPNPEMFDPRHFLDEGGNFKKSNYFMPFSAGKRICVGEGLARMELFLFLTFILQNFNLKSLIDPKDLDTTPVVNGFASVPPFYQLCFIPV
Voltage-gated inwardly rectifying potassium channel KCNH2 (Homo sapiens), sequence (Q12809 whole entry, looked up): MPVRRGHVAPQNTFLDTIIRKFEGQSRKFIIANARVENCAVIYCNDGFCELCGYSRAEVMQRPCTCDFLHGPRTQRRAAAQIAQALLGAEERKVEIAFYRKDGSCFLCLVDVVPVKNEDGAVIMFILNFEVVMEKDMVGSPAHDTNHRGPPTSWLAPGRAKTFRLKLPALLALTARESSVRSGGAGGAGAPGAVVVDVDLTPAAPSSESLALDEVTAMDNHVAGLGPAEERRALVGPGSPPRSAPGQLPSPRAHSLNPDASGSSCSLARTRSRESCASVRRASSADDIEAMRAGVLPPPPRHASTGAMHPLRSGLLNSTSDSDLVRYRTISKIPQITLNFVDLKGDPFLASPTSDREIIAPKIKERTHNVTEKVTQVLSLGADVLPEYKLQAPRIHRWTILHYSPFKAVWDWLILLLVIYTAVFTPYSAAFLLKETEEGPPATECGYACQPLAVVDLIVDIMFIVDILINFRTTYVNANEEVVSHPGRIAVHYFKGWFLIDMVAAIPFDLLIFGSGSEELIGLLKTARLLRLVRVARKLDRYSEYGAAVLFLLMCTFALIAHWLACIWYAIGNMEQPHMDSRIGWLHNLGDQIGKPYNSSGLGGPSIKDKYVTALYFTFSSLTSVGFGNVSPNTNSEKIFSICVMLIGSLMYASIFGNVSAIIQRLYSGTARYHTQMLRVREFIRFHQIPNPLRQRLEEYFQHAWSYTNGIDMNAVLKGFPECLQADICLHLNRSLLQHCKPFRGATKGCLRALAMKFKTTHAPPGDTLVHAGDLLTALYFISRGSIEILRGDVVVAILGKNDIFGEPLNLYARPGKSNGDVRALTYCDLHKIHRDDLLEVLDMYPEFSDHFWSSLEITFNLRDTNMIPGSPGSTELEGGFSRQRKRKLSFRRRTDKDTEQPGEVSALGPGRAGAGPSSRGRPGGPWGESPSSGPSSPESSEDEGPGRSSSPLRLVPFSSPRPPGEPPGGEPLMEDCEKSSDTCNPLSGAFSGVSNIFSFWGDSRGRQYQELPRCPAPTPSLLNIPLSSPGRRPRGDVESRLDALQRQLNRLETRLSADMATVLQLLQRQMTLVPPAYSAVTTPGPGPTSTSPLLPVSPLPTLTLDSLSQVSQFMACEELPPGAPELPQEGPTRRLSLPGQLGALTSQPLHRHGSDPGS
Nuclear receptor subfamily 1 group I member 2 (Homo sapiens), sequence (O75469 whole entry, looked up): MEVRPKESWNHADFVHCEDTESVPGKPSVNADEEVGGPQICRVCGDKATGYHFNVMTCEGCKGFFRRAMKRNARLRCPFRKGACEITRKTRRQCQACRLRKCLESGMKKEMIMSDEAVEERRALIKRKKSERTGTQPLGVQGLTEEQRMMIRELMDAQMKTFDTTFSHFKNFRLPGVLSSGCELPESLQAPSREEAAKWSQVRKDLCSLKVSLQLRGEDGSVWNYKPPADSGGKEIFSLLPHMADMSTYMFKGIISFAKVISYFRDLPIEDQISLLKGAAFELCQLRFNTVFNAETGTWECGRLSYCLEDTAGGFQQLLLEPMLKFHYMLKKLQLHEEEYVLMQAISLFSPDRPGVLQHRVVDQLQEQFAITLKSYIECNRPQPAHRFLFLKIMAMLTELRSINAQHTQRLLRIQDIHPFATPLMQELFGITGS
Cytochrome P450 3A4 (Homo sapiens), sequence (P08684 whole entry, looked up): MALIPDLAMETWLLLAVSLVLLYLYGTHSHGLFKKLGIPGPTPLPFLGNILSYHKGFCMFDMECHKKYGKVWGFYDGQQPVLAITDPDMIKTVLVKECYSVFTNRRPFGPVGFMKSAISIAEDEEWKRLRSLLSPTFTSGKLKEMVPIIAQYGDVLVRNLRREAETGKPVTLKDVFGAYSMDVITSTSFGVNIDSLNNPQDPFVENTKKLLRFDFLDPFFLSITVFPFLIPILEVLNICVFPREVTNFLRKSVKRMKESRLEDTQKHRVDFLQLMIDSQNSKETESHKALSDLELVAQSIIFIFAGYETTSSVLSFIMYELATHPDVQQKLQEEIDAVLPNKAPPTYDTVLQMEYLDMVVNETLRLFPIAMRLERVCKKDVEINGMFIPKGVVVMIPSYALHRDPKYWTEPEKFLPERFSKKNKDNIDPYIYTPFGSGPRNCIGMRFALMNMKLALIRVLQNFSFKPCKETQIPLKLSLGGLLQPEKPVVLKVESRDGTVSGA
Cytochrome P450 2D6 (Homo sapiens), sequence (P10635 whole entry, looked up): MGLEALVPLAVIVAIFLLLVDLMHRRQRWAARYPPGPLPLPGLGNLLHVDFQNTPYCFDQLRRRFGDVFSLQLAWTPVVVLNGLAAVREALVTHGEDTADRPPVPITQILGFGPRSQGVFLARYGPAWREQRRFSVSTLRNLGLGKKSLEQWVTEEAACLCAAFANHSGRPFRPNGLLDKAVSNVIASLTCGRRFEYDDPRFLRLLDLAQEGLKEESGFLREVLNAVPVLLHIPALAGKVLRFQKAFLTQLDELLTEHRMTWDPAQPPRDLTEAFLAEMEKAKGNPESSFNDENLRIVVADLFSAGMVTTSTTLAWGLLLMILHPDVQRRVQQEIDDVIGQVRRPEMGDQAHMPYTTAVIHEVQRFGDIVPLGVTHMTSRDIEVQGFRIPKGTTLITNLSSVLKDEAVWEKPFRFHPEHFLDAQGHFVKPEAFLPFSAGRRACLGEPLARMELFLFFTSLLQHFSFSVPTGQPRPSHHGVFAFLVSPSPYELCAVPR
Thyrotropin-releasing hormone receptor (Homo sapiens), sequence (P34981 whole entry, looked up): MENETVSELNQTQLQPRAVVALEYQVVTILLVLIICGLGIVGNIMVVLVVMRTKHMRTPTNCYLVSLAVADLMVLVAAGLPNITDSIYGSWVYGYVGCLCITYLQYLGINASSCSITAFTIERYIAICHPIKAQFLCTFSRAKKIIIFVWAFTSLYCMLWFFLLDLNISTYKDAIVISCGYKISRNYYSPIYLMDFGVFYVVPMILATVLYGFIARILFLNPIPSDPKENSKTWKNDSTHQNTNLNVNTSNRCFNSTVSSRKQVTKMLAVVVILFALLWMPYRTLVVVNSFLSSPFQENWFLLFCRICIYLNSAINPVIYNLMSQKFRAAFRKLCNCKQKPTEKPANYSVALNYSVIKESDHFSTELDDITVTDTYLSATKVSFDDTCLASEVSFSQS
Cytochrome P450 1A2 (Homo sapiens), sequence (P05177 whole entry, looked up): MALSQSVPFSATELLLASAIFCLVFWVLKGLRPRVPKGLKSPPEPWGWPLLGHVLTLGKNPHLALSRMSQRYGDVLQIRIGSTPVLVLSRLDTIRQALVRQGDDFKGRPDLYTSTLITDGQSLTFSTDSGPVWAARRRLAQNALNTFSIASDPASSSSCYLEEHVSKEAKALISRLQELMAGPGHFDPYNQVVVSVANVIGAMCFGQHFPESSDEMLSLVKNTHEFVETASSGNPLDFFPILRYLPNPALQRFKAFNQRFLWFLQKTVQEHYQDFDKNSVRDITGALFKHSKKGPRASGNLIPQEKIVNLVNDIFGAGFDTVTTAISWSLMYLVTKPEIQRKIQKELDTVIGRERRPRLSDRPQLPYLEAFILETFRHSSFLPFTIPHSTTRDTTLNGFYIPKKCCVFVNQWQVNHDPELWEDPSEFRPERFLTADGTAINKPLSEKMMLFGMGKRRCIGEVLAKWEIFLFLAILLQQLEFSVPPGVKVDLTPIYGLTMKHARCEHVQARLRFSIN
Cytochrome P450 2C9 (Homo sapiens), sequence (P11712 whole entry, looked up): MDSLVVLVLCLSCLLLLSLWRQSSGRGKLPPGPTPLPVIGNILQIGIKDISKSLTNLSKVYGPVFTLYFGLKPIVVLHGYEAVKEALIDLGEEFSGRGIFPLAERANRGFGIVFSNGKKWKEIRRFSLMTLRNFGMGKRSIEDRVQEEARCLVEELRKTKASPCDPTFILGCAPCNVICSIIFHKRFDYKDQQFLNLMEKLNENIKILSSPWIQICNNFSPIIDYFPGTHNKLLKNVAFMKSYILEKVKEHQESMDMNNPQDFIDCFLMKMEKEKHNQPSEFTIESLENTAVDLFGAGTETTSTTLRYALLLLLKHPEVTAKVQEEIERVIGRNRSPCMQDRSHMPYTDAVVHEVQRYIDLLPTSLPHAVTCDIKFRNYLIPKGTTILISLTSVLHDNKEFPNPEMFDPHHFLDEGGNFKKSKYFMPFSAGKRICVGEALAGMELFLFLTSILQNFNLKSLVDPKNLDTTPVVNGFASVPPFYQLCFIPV
Nuclear receptor subfamily 1 group I member 2 (Rattus norvegicus), sequence (Q9R1A7 whole entry, looked up): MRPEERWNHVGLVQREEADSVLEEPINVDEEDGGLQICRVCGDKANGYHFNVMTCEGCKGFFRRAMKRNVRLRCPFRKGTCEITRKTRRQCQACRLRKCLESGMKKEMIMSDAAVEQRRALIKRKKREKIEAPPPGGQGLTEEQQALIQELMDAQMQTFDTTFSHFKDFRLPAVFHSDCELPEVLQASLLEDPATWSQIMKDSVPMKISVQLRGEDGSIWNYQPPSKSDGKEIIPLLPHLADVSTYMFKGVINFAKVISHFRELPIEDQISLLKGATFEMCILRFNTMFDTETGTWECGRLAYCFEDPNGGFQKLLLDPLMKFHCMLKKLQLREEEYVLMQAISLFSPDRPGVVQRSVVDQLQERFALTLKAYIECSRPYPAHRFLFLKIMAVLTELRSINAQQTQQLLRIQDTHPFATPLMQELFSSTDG

As for `CC/C=C\CCCCCCCCCCOC(C)=O`, the molecule was called inactive in experiment [1], in experiment [2], in [3], in experiment [5] and in [6]. The Potency result in [4], in [7], in experiment [8], in experiment [9], in experiment [10] and in experiment [11] was “inactive” in each case.
With `CN1CCN(C(=O)C2CCCCC2)CC1`, the molecule was called inactive in experiment [12], in experiment [2], in experiment [3], in experiment [5], in [6] and in [16]. Also, in experiment [17], the outcome was inactive. Moreover, the Potency entry in experiment [13], in experiment [4], in [14], in experiment [7], in experiment [9] and in [10] was “inactive” in each case. Besides, the Potency entry in experiment [11] and in experiment [18] was “inactive” in each case. Besides, the max activation in [15] was -9.64%.
Regarding `O=C1CCCc2c(O)cccc21`, the molecule was called inactive in experiment [1], in experiment [2], in experiment [5] and in experiment [6]. In addition, the Potency result in experiment [4], in experiment [14], in experiment [7], in experiment [9], in [11] and in experiment [18] was “inactive” each time.
`CC(C)C(C)C`: the molecule was classed as inactive in experiment [1], in [2], in [5] and in [6]. In addition, the Potency result in [4], in experiment [14], in experiment [7], in experiment [8], in experiment [9] and in experiment [10] was “inactive” throughout. Further, the Potency entry in experiment [11] is “inactive”.
With `COCc1nnc(-c2ccc[n+]([O-])c2)n1-c1c(Cl)c(Cl)cc2[nH]c(=O)c(=O)[nH]c12`, the molecule was classed as inactive in experiment [1], in [2], in experiment [3], in [5] and in experiment [6]. In addition, the Potency entry in experiment [4], in [14], in experiment [7], in experiment [9] and in [11] was “inactive” in each case. For the same molecule, the Potency in experiment [18] is 6.33 µM (active).
In the case of `CC(=O)OCC(=O)[C@@]1(O)CC[C@H]2[C@@H]3CCC4=CC(=O)C=C[C@]4(C)[C@H]3[C@@H](O)C[C@@]21C`, the call in [1], in experiment [2], in experiment [3], in experiment [5], in experiment [6] and in experiment [16] was inactive. Further, the molecule was called inactive in experiment [17]. Further, the Potency result in experiment [7], in experiment [8], in experiment [9], in experiment [10] and in experiment [11] was “inactive” each time.
For `O=Cc1ccccc1S(=O)(=O)O`, the molecule was classed as inactive in experiment [1], in experiment [2], in experiment [3], in experiment [5] and in experiment [6]. Moreover, the Potency entry in [4], in [14], in [7], in experiment [8], in experiment [11] and in experiment [18] was “inactive” throughout.
For `C[C@@H]1NC(=O)[C@@H](N)CNC(=O)[C@H](C2CCNC(N)=N2)NC(=O)/C(=C/NC(N)=O)NC(=O)[C@H](CNC(=O)C[C@@H](N)CCCN)NC1=O` (some centres undefined), in experiment [12], the activity, negative = inhibition is -1.68% [at 0.194 µM]. The activation in experiment [13] is -0.265% [at 0.218 µM]; in [14], -4.64% [at 0.349 µM]. In addition, the activity change, negative = cytotoxicity in experiment [2] was -2.73% [at 0.349 µM]; in [4] it was 9.26% [at 0.349 µM]; in [6], -0.309% [at 0.349 µM]. In addition, in experiment [3], the caspase activation was -1.07% [at 0.349 µM]. Moreover, the caspase-3/7 activation in experiment [5] was 0.0211% [at 0.349 µM]. Further, the max activation in experiment [15] was -6.29%. The molecule was classed as inactive in experiment [16] and in experiment [17]. Further, the activity change, negative = inhibition in experiment [7] is -6.52% [at 0.435 µM]; in experiment [9] it was 3.32% [at 0.435 µM]; in experiment [10], 10.4% [at 0.435 µM]; in [11], 0.491% [at 0.29 µM]; in experiment [18], 1.92% [at 0.435 µM].
As for `N#Cc1cc(NC(=O)C(=O)O)c(Cl)c(NC(=O)C(=O)O)c1`, the result in [1], in experiment [2], in experiment [3], in [5] and in [6] was inactive. For the same molecule, the Potency entry in [4], in experiment [14], in experiment [7], in [9], in experiment [11] and in [18] was “inactive” throughout.

Values taken from PubChem BioAssay (Tox21).
